Source: PubChem BioAssay (University of Kansas High Throughput Screening Laboratory)
mHTT CaM bind: inhibitors of human mutant huntingtin-calmodulin interaction; P42858; AlphaScreen His-mHTT/GST-CaM binding, luminescence; inhibition, % at 15 µM; 190,000 compounds, 3.6% hits; AID 1671202;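 note: 0% = both proteins with DMSO and 100% = one protein alone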
Pf apPOL inh: Pf-apPOL DNA polymerase inhibition; Recombinant Pf-apPOL, molecular beacon fluorescence, 1.5 h; inhibition, % at 10 µM; 210,000 compounds, 0.25% hits; AID 1794808
An asterisk follows results filed as active; x = no result given. Only a selection was taken, and hits are over-represented in it overall. Cut-off read from the data, not from the text of the source: active = inhibition above about 50%; inactive = the rest.

SMILES	mHTT CaM bind	Pf apPOL inh
COc1cc(OC)cc(C(=O)N2CCC3(C2)C(=O)N(C)c2ccc(OC)cc23)c1 (stereo unspecified)	16	-1
COc1ccccc1CC(=O)N1CCCN(C2CCN(CC3CC3)C2=O)CC1 (stereo unspecified)	5	3
COc1ccc(/C=C/[N+](=O)[O-])cc1I	72*	1
COc1ccc(NC(=O)CN2C(=O)CN=C(c3ccccc3)c3cc(Cl)ccc32)cc1OC	76*	-18
CCC1=CC2CN3CCc4c([nH]c5ccccc45)C(C(=O)OC)(C2)C13 (stereo unspecified)	x	-6
O=C(C=Cc1ccccc1)N1CC2CC(C1)c1cccc(=O)n1C2 (stereo unspecified)	-6	-5
Clc1ccccc1C1CC(c2cccnc2)Nc2nnnn21 (stereo unspecified)	-4	1
O=C(CN1CCOCC1)Nc1ccc(Cl)cc1C(=O)c1ccccc1	-3	74*
CSc1ncccc1C1=NC(=CN(C)C)C(=O)O1	x	-3
Cc1ccc(C2=NCC(=O)Nc3ccc(Br)cc32)cc1	97*	-69
Cc1nc(-c2ccccc2)sc1CC(=O)N1CCN(Cc2ccc3c(c2)OCO3)CC1	30	-1
COc1ccc(-n2c(C)nc3cc(C(=O)N4CCC5(CC4)OCCO5)ccc32)cc1	1	-4
O=[N+]([O-])c1ccc(N2CCNCC2)cc1NCCc1ccccc1	91*	-3
COc1ccccc1N1CCN(Cc2ccc(O)cc2)CC1	-3	-3
Cn1cc(C(=O)NCc2ccccn2)c2cccnc21	-1	-9
CCOC(=O)C(=O)N1CC2CC(C1)c1cccc(=O)n1C2 (stereo unspecified)	2	11
Cc1cccc(NC(c2ccc(N(C)C)cc2)c2ccc3ccc(C)nc3c2O)n1 (stereo unspecified)	100*	-4
O=c1ccsn1-c1cccc(Cl)c1F	x	93*
COc1ccc(C=C2CC3C4CCC5CC(O)CCC5(C)C4CCC3(C)C2=O)cc1 (stereo unspecified)	-2	1
CCCn1cc(C(=O)NCCN2CCCC2)c2cccnc21	-1	-1
CCN(CC)c1ccc(CN2CCN(c3ccccc3)CC2)cc1	51*	0
O=Cc1cn(Cc2ccc([N+](=O)[O-])cc2)c2ccccc12	21	-1
Cc1ccc(Sc2ccc(C=C3C(=O)NC(=O)NC3=O)o2)cc1	1	4
COc1ccc(-c2c(C)c3ccc(OC(=O)N(C)C)cc3oc2=O)c(OC)c1	5	-5
O=S(=O)(F)c1ccc(-c2nnc(-c3ccccc3)o2)cc1	9	3
SMILES	mHTT CaM bind	Pf apPOL inh
O=C(Cc1cccs1)N1CCCN(C2CCN(Cc3ccc(F)cc3)C2=O)CC1 (stereo unspecified)	60*	0
CC1N=C(c2ccccc2)c2ccccc2N(CC(=O)Nc2ccc(N(C)C)cc2)C1=O (stereo unspecified)	35	-24
N#Cc1c(Cl)c(Cl)nc(N2CCCNCC2)c1Cl	100*	-9
COc1ccc(/C=C/[N+](=O)[O-])cc1Br	67*	-2
Cc1ccccc1-n1c(/C=C2\C(=O)Nc3ccc(Br)cc32)nc2ccccc2c1=O	44	5
COc1ccc(-n2c(/C=C/c3cccs3)nc3ccccc3c2=O)cc1Cl	27	-4
Cc1cccc(N2CCN(Cc3ccccc3)CC2)c1C	-15	-6
O=C(CN1C(=O)CN=C(c2ccccc2)c2cc(Cl)ccc21)NCc1cccc(Cl)c1	91*	-12
C=C(C)C1OC2CCC3(C)C4(C)c5[nH]c6cc(Cl)c7c8c6c5C(OC(C)(C)C5CC(C(=C)C7)C85O)C4CCC3(O)C23OC3C1O (stereo unspecified)	x	-8
COc1cc(Cl)cc(C=Nc2sc3c(c2C#N)C2CCN3CC2)c1O	1	-6
CN1CCN(Cc2ccc(Cl)nc2)/C1=C(/C(Cl)=C(Cl)Cl)[N+](=O)[O-]	7	-5
Cc1[nH]c2ccccc2c1CCCNC1CCCCC1	10	-5
CNC(=O)Oc1cc([N+](=O)[O-])cc2cccnc12	100*	-9
O=[N+]([O-])c1ccc(N2CCNCC2)cc1NCCO	0	-2
O=c1[nH]c(O)c(C=C2C=Nc3ccc(OCc4ccccc4)cc32)c(=O)[nH]1	76*	-3
CC(=O)OC1CC2(C)C(c3ccoc3)CC3OC32C2(C)C(=O)C(O)=C3C(C)(C)C(=O)C=CC3(C)C12 (stereo unspecified)	x	-12
O=C1NC(=O)C(=Cc2cn(Cc3ccc(Cl)cc3)c3ccccc23)C(=O)N1	2	1
CCOc1ccccc1N1CCN(Cc2ccc(F)c(Br)c2)CC1	68*	-1
O=[P@@]1(Oc2ccccc2)CC=C[C@@H](COC(c2ccccc2)(c2ccccc2)c2ccccc2)O1	30	-6
CN1CCN(Cc2ccc[nH]2)CC1	30	-6
